Assay outcomes from PubChem BioAssay.
HepG2 viability – qHTS for Inhibitors of TGF-b: Cytotox Counterscreen; HepG2 CAGA-GFP viability, ATP luminescence, 18 h; Potency, µM (doses to about 46.1 µM), inactives show at the highest dose activity change, negative = cytotoxicity, usual class: cytotoxic; 0.76% of 410,000 active
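CellTiter-Glo luminescence gave cytotoxicity after 18 hours at 37 degrees C. The cells were HepG2 CAGA-GFP in 1% FBS DMEM, stimulated with 500 pg/mL TGF-beta after compound addition. %Activity was normalised to no-cell wells (complete cell-killing) and DMSO (no toxicity), and curves were fitted and classified.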
TDP1 cell noCPT – qHTS for Inhibitors of human tyrosyl-DNA phosphodiesterase 1 (TDP1): qHTS in cells in absence of CPT; DT40 Tdp1-/- hTDP1 cells, no CPT, ATP luminescence, 48 h; Potency, µM (doses to about 46.2 µM), for the others: at the top dose activity change, negative = growth inhibition, most hits filed as inhibitors; 15% of 420,000 active; AID 686978, 2013; further: on the % scale 0 is the no-effect control and ±100 the full control effect; nearly all actives have a fitted effect of over 55% in size
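Growth kinetics read by CellTiter-Glo luminescence after ≥48 hr at 37 °C. Cells: DT40 Tdp1-/- stably carrying human TDP1, 400 per well, compound exposure in the absence of CPT (DMSO vehicle).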
TGFb SMAD3 inh – qHTS for Inhibitors of TGF-b. Potency, µM (top dose mostly 46.1 µM), for the others: at the highest dose activity, negative = inhibition, usual class: inhibitors. 1.2% of 410,000 active. HepG2 CAGA-GFP TGF-b/SMAD3 reporter, GFP fluorescence, 18 h; TGF-beta stimulated, 500 pg/mL final; further: on the % scale 0 is the no-effect control and ±100 the full control effect; nearly all actives have a fitted effect of over 65% in size
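HEPG2 CAGA-GFP cells (1000/well, DMEM with 1% FBS) were pre-incubated 2 h at 37 degrees C, given compound by pin tool, then stimulated with TGF-beta at 500 pg/mL final for 18 h before per-cell GFP fluorescence imaging.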
DT40 TDP1 CPT – qHTS for Inhibitors of human tyrosyl-DNA phosphodiesterase 1 (TDP1): qHTS in cells in presence of CPT; 12% of 420,000 active; Potency, µM (series often up to 46.2 µM), for the others: top-dose activity change, negative = growth inhibition, most hits filed as inhibitors; chicken DT40 Tdp1-/-;hTDP1 cells + 20 nM CPT, ATP luminescence, 48 h; further: on the % scale 0 is the no-effect control and ±100 the full control effect; nearly all actives have a fitted effect of over 55% in size
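Cell growth measured by CellTiter-Glo luminescence after a minimum 48 h, 37 C compound exposure with 20 nM CPT in Tdp1-knockout DT40 cells stably expressing hTDP1, seeded 400/well; qHTS titration format.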
ATXN2 expr inh – Primary qHTS for Inhibitors of ATXN expression. AID 1745845, 2022. 0.72% of 360,000 active. HEK-293 ATXN2-luciferase reporter, luminescence, 24 h. Potency, µM (series often up to 57 µM), without a hit: at the top dose activity change, negative = inhibition, usual class: inhibitors; further: on the % scale 0 is the no-effect control and ±100 the full control effect; nearly all actives have a fitted effect of over 55% in size
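ATXN2-luciferase reporter cells (luciferase flanked by upstream and downstream ATXN2 gene portions) were treated 24 h at 37 °C with compounds at up to 57 uM. SteadyGlo luminescence gave expression; GF-AFC fluorescence gave viability.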
ATXN viability – Viability Counterscreen for Primary qHTS for Inhibitors of ATXN expression; S2 cells (HEK-293 line with an ATXN2-luciferase reporter) viability, CellTiter-Fluor protease fluorescence, 24 h; AID 651635, 2014; Potency, µM (series often up to 56.7 µM), most hits filed as cytotoxic; 0.49% of 400,000 active; further: nearly all actives have a fitted effect of over 40% in size
Numbers without * were called inactive; i = inactive; ? = inconclusive; / = no result given; [ ] = another dose, or the depositor's remark. The list is not random: actives were taken first. Their share in the collection is about 17%. The call rests on the fitted dose curve; in most records, active means well fitted curve in the direction sought with a large enough effect; inconclusive means small, poorly fitted or top-dose-only effect, or another doubt; inactive means no such curve, though single readings can be large; an effect the other way counts as inactive or inconclusive. Potency means the concentration at half of the fitted maximal effect.

SMILES | HepG2 viability | TDP1 cell noCPT | TGFb SMAD3 inh | DT40 TDP1 CPT | ATXN2 expr inh | ATXN viability
COc1ccccc1CNC(=O)Cn1c(=O)oc2cc(S(=O)(=O)N3CCC(C)CC3)ccc21 | -33% | 2.9µM* | ? | 5.2µM* | -20% | i
Fc1ccc(-c2nc3c(-c4ccc(F)cc4)cnn3cc2CCN2CCOCC2)cc1 | -21% | ? | 6% | -18% | -35% | i
O=[N+]([O-])c1ccc(Cl)c([N+](=O)[O-])c1 | 7.1µM* | 4.6µM* | 5µM* | 3.7µM* | ? | 18µM*
ClCCN(CCCl)c1ccc(C=Nc2ccc(/C=C/c3ccncc3)cc2)cc1 | -24% | 13µM* | -9% | 13µM* | / | /
CCC1(c2ccccc2)C(=O)NC(=S)NC1=O | 0% | -13% | -2% | 7% | -2% | ?
O=C(O)/C=C/CO | / | -4% | / | -3% | / | /
C=C[C@H]1CN2CCC1C[C@@H]2C(O)c1ccnc2ccccc12 (some centres not stated) | / | -1% | / | -3% | / | /
ClC1=C(Cl)[C@]2(Cl)[C@@H]3[C@@H]4C[C@@H]([C@H]5O[C@@H]45)[C@@H]3[C@@]1(Cl)C2(Cl)Cl | / | -18%[92.5 µM] | / | 4%[92.5 µM] | ? | ?
COc1ccc(C2SCC(=O)Nc3c2c(C)nn3-c2ccccc2)cc1OC (configuration not stated) | 0% | 1% | ? | -18% | / | /
O=C(CNC(=O)c1ccccc1)NCC(=O)OCC(=O)c1ccc([N+](=O)[O-])cc1 | 3% | ? | 2% | ? | -7% | i
CCc1cc(-c2cnnn2Cc2ccc3ccccc3c2)ccc1-c1cn(CC(C)C)nn1 | -13% | 21µM* | ? | 26µM* | -1% | i
COCCCNC(=O)c1c(N)n(Cc2ccco2)c2nc3ccccc3nc12 | -29% | 26µM* | ? | ? | -14% | /
CCOc1ccc(S(=O)(=O)N(C)c2ccc(OCC(=O)N3c4ccc(C)cc4C4CN(C)CCC43)cc2)cc1 (configuration not stated) | -27% | ? | -4% | ? | -3% | i
C=CCn1nc(C(=O)N2CCOCC2)cc1-c1sc(NC(=O)c2ccccc2)nc1C | -23% | 10µM* | 18% | 15µM* | ? | i
CN(CCC(N)CC(=O)NC1C=CC(n2ccc(N)nc2=O)OC1C(=O)O)C(=N)N (configuration not stated) | / | -20% | / | ? | / | /
COc1ccccc1Sc1ccccc1CC(C)N (configuration not stated) | -13% | 18µM* | 10% | 15µM* | -18% | i
O=c1c(F)cn(C2CCCO2)c(=O)n1Cc1c(F)cccc1Cl (configuration not stated) | -14% | ? | 15% | 6% | -4% | i
CCC[C@@](C)(COC(N)=O)COC(=O)NC(C)C | / | / | / | / | / | i
Nc1ccccc1-[n+]1c(-c2ccccc2)cc(-c2ccccc2)cc1-c1ccccc1 | -18% | 5.8µM* | ? | 6.5µM* | 1% | i
CC[N@+]1(C)CCC[C@@H](OC(=O)C(O)(c2ccccc2)c2ccccc2)C1 | / | / | / | / | / | i
ClCCN(CCCl)c1ccc(/C=C/c2sc3ccccc3[n+]2CCCCI)cc1 | -15% | 2.5µM* | ? | 3.2µM* | / | /
CC1(CCCc2ccc(N(CCCl)CCCl)cc2)NC(=O)NC1=O (configuration not stated) | 0% | 0.52µM* | ? | 0.41µM* | / | i
O=C(C1CC(c2ccc(Cl)c(Cl)c2)=NO1)N1CCC2(CC1)OCCO2 (configuration not stated) | -1% | 15µM* | 0% | 15µM* | 47% | i
CCN1C[C@@]2(COC(=O)c3ccccc3N3C(=O)CC(C)C3=O)CC[C@H](OC)[C@]34C5C[C@@H]6[C@@H](OC)C[C@@](O)(C5[C@H]6OC)[C@@](O)(C13)[C@@H](OC)C24 (some centres not stated) | / | 0% | / | -6% | / | /
CSCc1nnc2n1-c1ccc(Cl)cc1C(c1ccccc1)=NC2 | -37% | ? | ? | -23% | -14% | i
SMILES | HepG2 viability | TDP1 cell noCPT | TGFb SMAD3 inh | DT40 TDP1 CPT | ATXN2 expr inh | ATXN viability
CC1=CC(=O)OC2CC3OC4C[C@@H](C)C5OC6CC7O[C@]8(C)C/C=C\C9OC%10CC%11OC(CC(C)C%12OCCO%12)CC(O)[C@]%11(C)OC%10CC9OC8C[C@]7(C)O[C@]6(C)CCC5OC4C[C@]3(C)OC12 (some centres not stated) | -2% | ? | 6% | 29µM* | -5% | i
COc1ccccc1OCCCn1cc(C(=O)c2ccco2)c2ccccc21 | -11% | ? | ? | 18µM* | 4% | i
O=[N+]([O-])c1ccc(-c2ccccc2)c([As](=O)(O)O)c1 | -26% | 9.2µM* | ? | 13µM* | / | ?
COC(=O)C1=C(c2cccc(C#N)c2)C[C@@H]2CC[C@H]1N2C(=O)NCCOc1ccccc1Cl | -8% | 16µM* | -1% | 18µM* | 3% | i
CCOc1cc2c(cc1OCC)-n1cccc1C(c1ccccc1O)NC2 (configuration not stated) | -24% | ? | -20% | 23µM* | -23% | i
COc1ccccc1CN1CCCC(C(=O)c2ccccc2OC)C1 (configuration not stated) | -20% | ? | 12% | 8.2µM* | -9% | i
c1ccc(CN2CCN(Cc3ccc4ccccc4c3)CC2)cc1 | -1% | 16µM* | -19% | 18µM* | 7% | i
C(=NC1CCCCC1)c1c[nH]c2ccccc12 | 3% | 3% | 21% | 0% | 1% | i
CCOc1ccc(/C=C/c2nc(C#N)c(NCc3ccccc3)o2)cc1 | -6% | 1.2µM* | / | ? | / | /
O=C1NC(=O)N(Cc2ccco2)C(=O)/C1=C/C=C/c1ccco1 | -25% | 9.2µM* | 7.1µM* | 7.3µM* | ? | ?
O=c1[nH]c(=O)n(Cc2ccco2)c(O)c1C=NCCCn1ccnc1 | -12% | 3% | 7% | -6% | 3% | i
CCOc1ccc(CCNC(=O)c2cc3c(-c4cccc(OC)c4)nn(C)c3s2)cc1OCC | -24% | 18µM* | -23% | ? | ? | ?
